Compound activity deposited in PubChem by Broad Institute.
Only some compounds are listed: those with a hit (about 7.9% of all), similar ones and a draw of the others.
NOMO-1 viab – STK33 inhibitor candidate reducing NOMO-1 cell viability; actives 7.5% (n = 37,000); NOMO-1 AML viability, CellTiter-Glo luminescence, 72 h; inhibition, % (no concentration beside the values); in the data active = inhibition above about 80%; inconclusive = no clear call, values can overlap the other calls
PD-1 reverse act – activators reversing PD-1 mediated T-cell inhibition. activation, % (concentration not given with the values). primary human CD4 T cells, PD-L1 beads, CellTiter-Glo 96 h. AID 2316. 29,000 tested, under 10 active; call rule not given here;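 note: 0% = median vehicle wells and 100% = positive control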
Shh pathway inh – blocks Sonic Hedgehog signaling | Shh-LIGHT2 Gli-luciferase reporter, 30 h | inhibition, % (test concentration not listed) | actives 2.1% (n = 22,000) | AID 2313;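 active = mean inhibition across valid replicates above about 65%, limit read from the data; inconclusive = mean under the limit, yet half or more replicates past it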;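 note: pathway switched on by Shh-conditioned medium diluted 1 in 25 in low serum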
MITF inhib – MITF inhibition | TRPM1 promoter luciferase, luminescence, 24 h | inhibition, % (concentration not given with the values) | actives 0.28% (n = 37,000) | AID 2240; in the data active = inhibition above about 85%; inconclusive = no clear call, values can overlap the other calls; inactive = below about 68%;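 note: human melanocyte line stably carrying TRPM1 promoter luciferase reporter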
Starred values were filed as active, the others as inactive; u = inconclusive; x = not tested or not shown; ! = a repeat was not active.

SMILES | NOMO-1 viab | PD-1 reverse act | Shh pathway inh | MITF inhib
COc1ccc(S(=O)(=O)N(C)CC(=O)Nc2cccc(Cl)c2C)cc1C | -4 | 0 | x | 16
C[C@@H]1CN([C@H](C)CO)C(=O)Cc2cc(NC(=O)Cc3cn(C)c4ccccc34)ccc2O[C@H]1CN(C)C(=O)Nc1ccc(C(F)(F)F)cc1 | 25 | -2 | 83* | 22
CC1CCC/C=C2\C(=O)C=CC3OC(/C=C/C=C/C=C/C(=O)O)=C(C(=O)O1)C23 (stereo unspecified) | 122* | -31 | 14 | -6
C[C@@H]1CN([C@H](C)CO)C(=O)c2cccc(NC(=O)Nc3ccc(F)cc3)c2O[C@@H]1CN(C)Cc1ccccc1 | 9 | 1 | 31 | -10
COC(=O)c1cccc(NC(=O)CN(c2ccc(Cl)c(C(F)(F)F)c2)S(C)(=O)=O)c1C | 142* | -1 | x | -22
C[C@H](CO)N1C[C@H](C)[C@@H](CN(C)Cc2ccc(C(=O)Nc3ccccc3N)cc2)Oc2c(NS(C)(=O)=O)cccc2C1=O | 30 | -1 | x | -20
c1ccc(CN2CCN(Cc3ccccc3)C2c2ccco2)cc1 | 1 | -1 | 44 | -15
C[C@H](CO)N1C[C@H](C)[C@H](CN(C)Cc2ccc(C(F)(F)F)cc2)Oc2c(NC(=O)Nc3ccc(F)cc3)cccc2C1=O | 69 | -2 | -86 | 29
Cc1ccc(S(=O)(=O)N(C)C[C@@H]2Oc3c(NC(=O)C4CCCCC4)cccc3C(=O)N([C@H](C)CO)C[C@@H]2C)cc1 | 35 | 0 | 70* | 6
C[C@@H]1CN([C@@H](C)CO)C(=O)c2cc(NS(=O)(=O)c3ccc(Cl)cc3)ccc2O[C@@H]1CN(C)Cc1ccc(-c2ccccc2)cc1 | 123* | 0 | -6 | 37
Cn1c(SCc2nc(-c3ccc(Cl)cc3)no2)nnc1-c1ccccc1 | -20 | x | x | 5
C[C@H](CO)N1C[C@H](C)[C@H](CN(C)Cc2ccc(Oc3ccccc3)cc2)Oc2ccc(NS(=O)(=O)c3ccccc3)cc2C1=O | u | -2 | 41 | 3
O=C1CC(c2cccs2)Cc2nc(NCCN3CCOCC3)ncc21 (stereo unspecified) | 5 | x | x | -11
Cc1ccc(S(=O)(=O)N(C)C[C@@H]2Oc3c(NC(=O)Nc4ccc(C(F)(F)F)cc4)cccc3C(=O)N([C@@H](C)CO)C[C@@H]2C)cc1 | 39 | -1 | 93* | -1
O=S1(=O)NC(=NCCOCc2ccc(Cl)cc2)c2ccccc21 | 16 | 1 | x | -3
COc1cccc(CN2c3cccc4cccc(c34)S2(=O)=O)c1 | 24 | 2 | -12 | 10
CC(C)(C)OC(=O)N[C@@H](Cc1ccccc1)c1n[nH]c(=S)o1 | -3 | -1 | -1 | -3
FC(F)(F)c1nc2ccc(Cl)cc2[nH]1 | 121* | -2 | 49 | 67
Cc1nn(Cc2ccc(F)cc2)c(C)c1NC(=O)C1CC(c2c(F)cccc2Cl)=NO1 (stereo unspecified) | 10 | x | x | 7
CC1(C)C(=O)C=CC2(C)C1CC(O)C1(C)C3=CCC(c4ccoc4)C3(C)CCC21 (stereo unspecified) | 119* | -11 | -15 | 77
C[C@@H]1CN([C@H](C)CO)C(=O)Cc2cc(NC(=O)Cc3cn(C)c4ccccc34)ccc2O[C@H]1CN(C)Cc1ccc(C(F)(F)F)cc1 | 133* | -4 | 14 | 3
C[C@@H]1CN([C@H](C)CO)C(=O)Cc2cc(NC(=O)Nc3ccc(C(F)(F)F)cc3)ccc2O[C@@H]1CN(C)S(C)(=O)=O | 86* | -2 | -9 | -25
CC(C)(C)c1cc(C(=O)CSc2nc3ccccc3[nH]2)cc(C(C)(C)C)c1O | 102* | x | x | u
COC(=O)NC(Nc1ccccc1C(F)(F)F)C(=O)c1ccccc1 (stereo unspecified) | 25 | 0 | 0 | 3
COc1ccc(S(=O)(=O)Nc2cccc3c2O[C@@H](CN(C)Cc2ccc(C(=O)Nc4ccccc4N)cc2)[C@@H](C)CN([C@@H](C)CO)C3=O)cc1 | 112* | -2 | x | 15
SMILES | NOMO-1 viab | PD-1 reverse act | Shh pathway inh | MITF inhib
CCN(CC(=O)Nc1ccccc1C(F)(F)F)S(=O)(=O)c1ccc(C)cc1 | 23 | x | x | 0
CN1CCN(C(=O)CN(c2cccc3ccccc23)S(C)(=O)=O)CC1 | -1 | 4 | x | -3
CC1=CC2OC3[C@H](O)C[C@](C)([C@@]2(CO)CC1=O)[C@]31CO1 (stereo partly specified) | 119* | -2 | 95* | 47
CC(C)C[C@](CC(=O)OCc1ccc(O[C@@H]2O[C@H](CO)[C@@H](O)[C@H](O)[C@H]2O)cc1)(O[C@@H]1O[C@H](CO)[C@@H](O)[C@H](O)[C@H]1O)C(=O)OCc1ccc(O[C@@H]2O[C@H](CO)[C@@H](O)[C@H](O)[C@H]2O)cc1 | 95* | 0 | 13 | 13
C[C@H](CO)N1C[C@H](C)[C@H](CN(C)Cc2ccc(Oc3ccccc3)cc2)Oc2c(NC(=O)C3CCCCC3)cccc2C1=O | 109* | -2 | 39 | 9
COc1ccc(C(C)NC(=O)c2cc(-c3ccccn3)nc3ccc(Cl)cc23)cc1OC (stereo unspecified) | 56 | x | x | 53
NC(=O)c1cc(-c2ccccc2)sc1NC(=O)Cn1cnc2scc(-c3ccccc3)c2c1=O | 22 | x | x | 25
C=C(C(=O)O[C@@H]1O[C@H](CO)[C@@H](O)[C@H](O)[C@H]1O)[C@@H]1CC[C@@]2(C)C[C@H](O)C[C@@](C)(O)C2C1 (stereo partly specified) | x | x | -13 | x
C[C@H]1CN([C@@H](C)CO)C(=O)Cc2cc(NC(=O)Nc3ccc(F)cc3)ccc2O[C@H]1CN(C)Cc1ccccc1 | 11 | 0 | x | -5
Cc1ccc(S(=O)(=O)Nc2ccc3c(c2)C(=O)N([C@H](C)CO)C[C@H](C)[C@H](CN(C)S(=O)(=O)c2ccc(Cl)cc2)OCCCC[C@@H](C)O3)cc1 | 111* | -10 | 21 | 34
Cc1nc(C2C(=O)c3ccc(O)c(O)c3OC2C(F)(F)F)cs1 (stereo unspecified) | 107* | 1 | -2 | 23
O=c1[nH]ncc(NCC2CCCO2)c1Cl (stereo unspecified) | 18 | -1 | u | 7
C=C(CCCCCCCC(=O)O)C(=O)O | 3 | 0 | 6 | -9
C[C@H](CO)N1C[C@H](C)[C@H](CN(C)Cc2ccc(C(=O)Nc3ccccc3N)cc2)Oc2c(NS(=O)(=O)c3ccccc3)cccc2C1=O | 139* | 0 | x | 29
Nc1nnc(SCc2cccnc2)s1 | 0 | 0 | x | -7
C[C@@H]1CN([C@H](C)CO)C(=O)c2cc(NS(=O)(=O)c3ccc(Cl)cc3)ccc2O[C@@H]1CN(C)Cc1ccc(Oc2ccccc2)cc1 | 122* | 0 | 33 | 36
Cc1c(C(=O)Nc2sc3c(c2C(=O)NC2CCS(=O)(=O)C2)CCCC3)oc2ccccc12 (stereo unspecified) | -2 | 2 | x | 22
C[C@@H]1CN([C@H](C)CO)C(=O)c2cc(NC(=O)Nc3ccc(C(F)(F)F)cc3)ccc2O[C@H]1CN(C)C(=O)Nc1ccc2c(c1)OCO2 | 19 | 4 | x | 0
C[C@@H]1CN([C@@H](C)CO)C(=O)Cc2cc(NC(=O)Nc3ccc(C(F)(F)F)cc3)ccc2O[C@@H]1CN(C)S(=O)(=O)c1cccs1 | 111* | -8 | 18 | 69
COc1ccc(CN(C)C[C@H]2Oc3ccc(NC(=O)Nc4cccc5ccccc45)cc3CC(=O)N([C@@H](C)CO)C[C@H]2C)cc1 | 19 | x | -1 | 4
COc1cccc(NC(=O)CSc2nnc(-c3ccc(Cl)cc3)n2-c2cccc(C)c2)c1 | 123* | -14 | x | u
CC(C)c1ccc(NCC(O)CSc2ccccc2)cc1 (stereo unspecified) | 110* | -1 | -36 | -25
O=C1Nc2ccccc2/C1=C\c1c(Cl)[nH]c2ccccc12 | 97* | -1 | 30 | 40
O=C(c1cn(-c2ccccc2)nc1-c1cc2ccccc2oc1=O)n1nnc2ccccc21 | 29 | -2 | x | 0
C[C@@H]1O[C@@H](O[C@H]2[C@H](O)[C@@H](O)[C@H](O[C@H]3[C@H](O[C@H]4CC[C@@]5(C)C(=CC[C@H]6C7C[C@@H]8O[C@]9(CC[C@@](C)(CO[C@@H]%10O[C@H](CO)[C@@H](O)[C@H](O)[C@H]%10O)O9)[C@H](C)C8[C@@]7(C)CCC65)C4)O[C@H](CO)[C@@H](O)[C@@H]3O)O[C@@H]2CO)[C@H](O)[C@H](O)[C@H]1O (stereo partly specified) | x | x | 97* | x
